Screen size: about 5,500 compounds; about 2,000 (36%) were called active. Inconclusive results (about 18%) are left out. Rule as the data show it: active = normalized growth mostly below about 0.91 (no sharp cut-off); inconclusive = no clear call, values can overlap the other calls; inactive = mostly above about 0.92. The list shows a part of the results.
Assay: chemical genetic growth profiling, strain panel (AID 1159580);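 also: tested at 20 µM; growth read once vehicle control cultures reached saturation at 30 °C; 1 = growth at the plate median or of vehicle wells; lower values mean less growth of the strain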
Conditions: S. cerevisiae deletion strains, growth OD

Measured: normalized growth

CCCCC(=O)Oc1ccccc1C(=O)O
inactive: locus YAL021C, strain ccr4, stronger effect = lower value 0.989 | locus YAL026C, strain drs2, stronger effect = lower value 0.991 | locus YAL030W, strain snc1, stronger effect = lower value 0.989 | locus YBL061C, strain skt5, stronger effect = lower value 0.982 | locus YBR009C, strain hhf1, stronger effect = lower value 0.988 | locus YBR023C, strain chs3, stronger effect = lower value 0.993 | locus YBR171W, strain sec66, stronger effect = lower value 0.952 | locus YBR231C, strain swc5, stronger effect = lower value 0.989 | locus YBR279W, strain paf1, stronger effect = lower value 1 | locus YCL011C, strain gbp2, stronger effect = lower value 0.979 | locus YCL016C, strain dcc1, stronger effect = lower value 0.971 | locus YCL061C, strain MRC1, stronger effect = lower value 0.986 | locus YCL069W, strain vba3, stronger effect = lower value 0.996 | locus YCR088W, strain abp1, stronger effect = lower value 0.976 | locus YDL005C, strain med2, stronger effect = lower value 0.938 | locus YDL040C, strain nat1, stronger effect = lower value 0.989 | locus YDR001C, strain nth1, stronger effect = lower value 0.971 | locus YDR069C, strain doa4, stronger effect = lower value 0.986 | locus YDR137W, strain rgp1, stronger effect = lower value 0.963 | locus YDR159W, strain sac3, stronger effect = lower value 0.953 | locus YDR195W, strain ref2 0.981 | locus YDR297W, strain sur2, stronger effect = lower value 0.988 | locus YDR334W, strain swr1, stronger effect = lower value 0.994 | locus YDR335W, strain msn5, stronger effect = lower value 0.98 | locus YDR392W, strain spt3, stronger effect = lower value 0.997 | locus YEL003W, strain gim4, stronger effect = lower value 0.983 | locus YEL037C, strain rad23, stronger effect = lower value 0.984 | locus YEL061C, strain CIN8 (second series), stronger effect = lower value 0.982 | locus YER015W, strain faa2, stronger effect = lower value 0.991 | locus YER016W, strain bim1, stronger effect = lower value 0.977 | locus YER111C, strain swi4, stronger effect = lower value 0.938 | locus YER155C, strain BEM2 (second series), stronger effect = lower value 0.964 | locus YFR010W, strain ubp6, stronger effect = lower value 1 | locus YGL167C, strain pmr1, stronger effect = lower value 0.957 | locus YGL173C, strain kem1, stronger effect = lower value 0.981 | locus YGL227W, strain vid30, stronger effect = lower value 0.965 | locus YGL240W, strain doc1, stronger effect = lower value 0.971 | locus YGL253W, strain hxk2, stronger effect = lower value 0.989 | locus YHR013C, strain ard1, stronger effect = lower value 0.938 | locus YHR027C, strain rpn1, stronger effect = lower value 0.964 | locus YHR030C, strain SLT2, stronger effect = lower value 0.974 | locus YHR079C, strain IRE1, stronger effect = lower value 0.988 | locus YHR142W, strain chs7, stronger effect = lower value 0.962 | locus YJL092W, strain hpr5, stronger effect = lower value 0.971 | locus YJL095W, strain BCK1 (second series), stronger effect = lower value 0.955 | locus YJL095W, strain BCK1, stronger effect = lower value 0.989 | locus YJL115W, strain asf1, stronger effect = lower value 0.971 | locus YJL129C, strain trk1, stronger effect = lower value 0.946 | locus YJL154C, strain vps35, stronger effect = lower value 0.964 | locus YJL164C, strain tpk1, stronger effect = lower value 0.981 | locus YJL166W, strain qcr8, stronger effect = lower value 0.984 | locus YJR066W, strain TOR1, stronger effect = lower value 0.935 | locus YKL160W, strain elf1, stronger effect = lower value 0.962 | locus YKR026C, strain gcn3, stronger effect = lower value 0.986 | locus YKR091W, strain srl3, stronger effect = lower value 0.971 | locus YLL001W, strain dnm1, stronger effect = lower value 0.985 | locus YLL026W, stronger effect = lower value 0.983 | locus YLL041C, strain sdh2, stronger effect = lower value 0.986 | locus YLR027C, strain aat2, stronger effect = lower value 0.973 | locus YLR113W, strain HOG1, stronger effect = lower value 0.944 | locus YLR221C, strain rsa3, stronger effect = lower value 1.01 | locus YLR258W, strain gsy2, stronger effect = lower value 0.983 | locus YLR262C, strain YPT6 (second series), stronger effect = lower value 0.973 | locus YLR320W, strain mms22, stronger effect = lower value 0.996 | locus YLR342W, strain FKS1, stronger effect = lower value 0.979 | locus YLR357W, strain rsc2, stronger effect = lower value 0.96 | locus YLR370C, strain arc18, stronger effect = lower value 0.971 | locus YLR384C, strain iki3, stronger effect = lower value 0.956 | locus YML120C, strain ndi1, stronger effect = lower value 0.994 | locus YMR058W, strain fet3, stronger effect = lower value 0.979 | locus YMR125W, strain sto1, stronger effect = lower value 0.959 | locus YMR129W, stronger effect = lower value 0.98 | locus YMR205C, strain PFK2, stronger effect = lower value 0.981 | locus YMR231W, strain pep5, stronger effect = lower value 0.967 | locus YNL071W, strain lat1, stronger effect = lower value 1 | locus YNL183C, strain NPR1, stronger effect = lower value 0.936 | locus YNL209W, strain ssb2, stronger effect = lower value 0.974 | locus YNL248C, strain rpa49, stronger effect = lower value 0.959 | locus YNL322C, strain KRE1 (second series), stronger effect = lower value 0.944 | locus YNR049C, strain mso1, stronger effect = lower value 0.988 | locus YOR001W, strain rrp6, stronger effect = lower value 1.01 | locus YOR070C, strain gyp1, stronger effect = lower value 0.972 | locus YOR080W, strain dia2, stronger effect = lower value 0.956 | locus YOR083W, strain WHI5, stronger effect = lower value 0.927 | locus YOR106W, strain vam3, stronger effect = lower value 0.972 | locus YOR231W, strain MKK1, stronger effect = lower value 0.966 | locus YOR265W, strain rbl2, stronger effect = lower value 0.99 | locus YOR270C, strain vph1, stronger effect = lower value 0.96 | locus YOR290C, strain snf2, stronger effect = lower value 0.971 | locus YPL051W, strain arl3, stronger effect = lower value 0.994 | locus YPL078C, strain atp4, stronger effect = lower value 0.977 | locus YPL106C, strain sse1, stronger effect = lower value 0.953 | locus YPL240C, strain hsp82, stronger effect = lower value 0.976 | locus YPL256C, strain CLN2, stronger effect = lower value 0.953

Reference: PubChem BioAssay AID1159580 (chemical genetic matrix, 2015)
